This is a sample that favours compounds with a hit; in the whole collection about 2.8% have one here.
Platelet DG rel – inhibitors of platelet dense granule secretion, primary screen, cell-based, MLPCN, human platelets | human platelet-rich plasma, SFLLRN dense granule ATP release, luminescence | 0.22% of 300,000 active | inhibition, %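 (compounds screened at 7.5 µM in platelet-rich plasma)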;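 active = mean replicate score, as percent of positive control, at or above 50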
SENP7 block – SENP7 protease inhibitors, primary screen, biochemical, luminescence, uHTS; Sentrin-specific protease 7 (Homo sapiens), Q9BQF6; inhibition, % at 5 µM; 1.5% of 330,000 active; AID 434973, 2010; recombinant SENP7, Z-RLRGG-aminoluciferin luminescence, 40 min;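 active = inhibition above about 50% at the single test dose, limit read from the data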
SENP8 block-1 – SENP8 protease inhibitors, primary screen, biochemical, luminescence; purified SENP8, Z-RLRGG-aminoluciferin cleavage; inhibition, % at 10 µM; 1.2% of 330,000 active; AID 2540, 2010; in the data active = inhibition above about 50%
SENP6 inh – SENP6 protease inhibitors, primary screen, biochemical, luminescence, uHTS; Sentrin-specific protease 6 (Homo sapiens), Q9GZR1; 1.8% of 330,000 active; AID 2599, 2010; Recombinant SENP6 catalytic domain, aminoluciferin luminescence; inhibition, % at 10 µM;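 active = inhibition above about 50% at the single tested dose, limit read from the data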
Target sequence (Q9GZR1 628-1112 limits assumed): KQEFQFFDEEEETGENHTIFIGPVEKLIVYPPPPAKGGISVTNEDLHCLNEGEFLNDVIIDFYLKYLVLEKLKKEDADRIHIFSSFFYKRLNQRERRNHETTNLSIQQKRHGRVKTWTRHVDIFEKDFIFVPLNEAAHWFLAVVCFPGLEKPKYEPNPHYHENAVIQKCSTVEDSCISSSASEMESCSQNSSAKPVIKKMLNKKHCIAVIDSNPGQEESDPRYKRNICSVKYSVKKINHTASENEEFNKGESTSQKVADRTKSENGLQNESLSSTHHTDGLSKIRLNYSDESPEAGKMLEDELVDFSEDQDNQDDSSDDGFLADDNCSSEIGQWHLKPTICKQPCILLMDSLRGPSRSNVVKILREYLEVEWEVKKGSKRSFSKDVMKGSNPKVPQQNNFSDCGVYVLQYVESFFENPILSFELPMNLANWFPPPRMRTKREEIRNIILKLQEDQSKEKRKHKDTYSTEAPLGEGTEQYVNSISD
HSP90 inh – HSP90 inhibitors, primary screen, cell lysate, luminescence | 0.91% of 290,000 active | inhibition, % at 5.6 µM | AID 1789, 2009 | Heat shock protein HSP 90 (rabbit reticulocyte lysate; luciferase refolding) | Rabbit reticulocyte lysate, luciferase refolding luminescence, 3 h;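 active = inhibition above the screen-wide mean plus 3 SD, computed separately per campaign, cut at about 16% in these data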;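 note: inhibitors lower the luminescence because luciferase stays unfolded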
SENP8 block-2 – human SENP8 protease inhibitors, primary screen, biochemical, fluorescence, Nedd8 protein substrate, uHTS; inhibition, % at 20 µM; Sentrin-specific protease 8 (Homo sapiens), Q96LD8; 0.64% of 360,000 active; AID 602440, 2012; recombinant SENP8; in the data active = inhibition mostly above about 40%, no sharp cut-off; inactive = mostly below about 27%
Numbers stand for hits; . = inactive; / = no result shown.

SMILES | Platelet DG rel | SENP7 block | SENP8 block-1 | SENP6 inh | HSP90 inh | SENP8 block-2
O=C(COc1cc(Cl)c(Cl)cc1Cl)Nc1cccc(O)c1 | . | 63 | . | . | . | .
COc1ccc(C(=O)N2CCCC(C)(C(=O)NS(=O)(=O)C3CC3)C2)cc1 (stereo unspecified) | / | / | / | / | / | .
Cc1ccc(C(=O)NN2C(=O)/C(=C/c3cn(C)c4ccccc34)SC2=S)cc1 | / | / | / | / | . | 42
Cc1nnsc1C(=O)NC(=O)Nc1ccc(F)c(Cl)c1 | . | . | 78 | 82 | . | .
COc1cc(OC)c(/C=N/NC(=O)c2ccncc2)c(OC)c1 | . | . | . | . | . | .
Nc1ncnc2c1ncn2C1OC(CO)C(O)C1O (stereo unspecified) | 96 | . | . | . | . | .
COc1ccccc1N1CCN(C(=O)CSc2ncccc2-c2nc3ccccc3[nH]2)CC1 | . | . | . | . | 22.2 | .
CC(=O)N(C1=C(Cl)C(=O)c2ccccc2C1=O)C1CCCCC1 | . | . | . | 51 | . | .
CCOC(=O)C1(C)CCCN(C(=O)COc2ccccc2)C1 (stereo unspecified) | / | / | / | / | / | .
NC(=S)N=Nc1c(O)[nH]c2c(Br)cc(Br)cc12 | . | . | . | . | . | 52.1
COc1ccc(-c2nnc(-c3cc4ccccc4oc3=O)o2)cc1 | . | . | . | . | . | .
COc1ccc(S(=O)(=O)N(C)C[C@H]2Oc3ccc(NC(=O)NC4CCCCC4)cc3C(=O)N([C@H](C)CO)C[C@@H]2C)cc1 | / | . | . | . | / | .
CCn1c(C(=O)N2CCC(C(=O)NCCCSC3CCCCC3)CC2)cc2sccc21 | 69 | . | . | . | . | .
Cc1ccccc1-c1cccc([C@@H]2C[C@H]3[C@H](CON3C)CN2Cc2cc(Cl)cc(Cl)c2)c1 | / | / | / | / | / | .
COc1ccc(C(=O)Nc2ccccc2C(=O)Nc2cccnc2)cc1 | 64 | . | . | . | . | .
Cc1ccc(Nc2cc(C)nc(-c3ccccc3)n2)cc1 | . | . | . | . | . | .
CCc1ccc(C(=O)COC(=O)c2cccs2)cc1 | / | 97 | 91 | . | . | .
Cc1nn(-c2ccccc2)c(C)c1/C=N/NC(=O)CSc1nnc(SCc2ccccc2Cl)s1 | . | . | 61 | 71 | . | .
O=C(CCc1nc2ccccc2c(=O)[nH]1)N1CCCc2ccccc21 | . | . | . | . | / | .
CN1CCN(C2=C(NS(=O)(=O)c3ccccc3)C(=O)c3ccccc3C2=O)CC1 | . | . | . | . | . | .
Cc1[nH]cnc1C(=O)N/N=C/c1c(Cl)cccc1Cl | 72 | . | . | . | . | .
N=C1/C(=C\c2ccc(-c3cc(Cl)cc(Cl)c3)o2)C(=O)N=C2SC=C(c3ccccc3)N12 | . | . | . | . | . | .
CCOc1ccc2oc(C(=O)NCC(C)(C)CN(C)C)c(C)c2c1 | . | . | . | . | . | .
Nc1nc(F)nc2c1ncn2[C@@H]1O[C@H](CO)[C@@H](O)[C@H]1O | 77 | . | . | . | / | .
CCO/C(C)=N/Oc1cnc2ccccc2c1 | / | / | / | / | / | .
SMILES | Platelet DG rel | SENP7 block | SENP8 block-1 | SENP6 inh | HSP90 inh | SENP8 block-2
CC(=O)Nc1ccc(S(=O)(=O)N2CCN(c3nc4ccccc4n3CC(C)C)CC2)cc1 | . | . | . | . | . | .
COc1cc(Cl)ccc1OCc1cc(C(=O)N(C)CC2CCCCO2)no1 (stereo unspecified) | . | . | . | . | . | .
Cc1[nH]c(-c2ccc3c(c2)OCO3)nc1C(=O)O | . | . | . | . | . | .
COC(=O)c1cccc(NS(=O)(=O)c2cccs2)c1C | . | / | / | / | . | .
COc1cc(NC(=O)[C@H]2O[C@@H](n3cnc4c(N)ncnc43)[C@H](O)[C@@H]2O)cc(OC)c1OC | / | / | / | / | / | .
Cc1ccccc1/C=N/Nc1nc2ccccc2[nH]1 | . | . | . | . | . | .
CCOC(=O)N1CCN(C2=C(NS(=O)(=O)c3ccc(Br)cc3)C(=O)c3ccccc3C2=O)CC1 | / | / | / | / | / | 54
CCN1C(=O)C(=CC=CN(C)c2ccccc2)SC1=S | / | / | / | / | / | 62
CCCn1c(=O)c(C(=O)OCC)c(O)c2cc(Br)ccc21 | . | . | . | . | . | .
CCN(CC)C(=O)c1ccc(COc2ccccc2Cl)cc1 | . | . | . | . | . | .
CN(C(=O)c1ccc(=O)n(Cc2ccc(Cl)cc2)c1)c1ccccc1 | . | . | . | . | . | .
O=C(O)CCC(=O)Nc1ccc(Oc2ncnc3cc(Cl)ccc23)nc1 | . | . | . | . | . | .
C/C(=N\Nc1cccc2cccnc12)c1ccccn1 | . | 92.4 | 88.9 | 72.2 | . | .
CN(C)/C=C1/C(=O)N(c2ccc([N+](=O)[O-])cc2)N=C1c1ccccc1 | . | 97.2 | 96.1 | 101.5 | . | /
O=C1C(Nc2ccccc2)=C(NS(=O)(=O)c2ccccc2)C(=O)c2ccccc21 | . | . | . | . | . | .
CC(C)C(=O)Nc1cccc(-c2cn3ccccc3n2)c1 | . | . | . | . | 16 | .
O=C(Nc1ccccc1)c1cc(C2CCCN(C(=O)c3cccs3)C2)on1 (stereo unspecified) | / | / | / | / | / | .
COc1cccc(NC(=S)/C(=C(\[O-])c2ccc(C)c([N+](=O)[O-])c2)[n+]2ccccc2)c1 | . | . | . | . | . | 39
CC(=O)C1CCC2C3CC=C4CC(SC(=N)N)CCC4(C)C3CCC12C (stereo unspecified) | / | / | / | / | / | .
COc1ccc(/C=C/c2nc(-c3ccccc3O)n[nH]2)cc1 | . | 95 | 93 | 96 | . | .
COc1ccc(-c2cnc(C(N)=O)c(=O)[nH]2)cc1 | / | / | / | / | / | .
COc1cc2c(cc1OC)-c1cc(NC3CCCCCC3)nc(=O)n1CC2 | 82 | . | . | . | . | .
CCCNC(=O)c1c(O)c2c([nH]c1=O)CCCC2 | . | . | . | . | . | .
COc1ccc(NC(=O)c2cc(C3CCCCN3S(=O)(=O)c3c(C)noc3C)on2)c(C)c1 (stereo unspecified) | / | / | / | / | / | .
O=C(NCc1ccccc1CN1CCCC1)C1CCN(C(=O)c2ccc(F)cc2)CC1 | / | . | . | . | / | .
CC1(c2ccccc2)NC(=O)N(CC(=O)N2CCN(S(=O)(=O)c3ccccc3[N+](=O)[O-])CC2)C1=O (stereo unspecified) | 57 | . | . | . | . | .
Cc1cc(Nc2ccccc2C(=O)O)n(-c2ccc([N+](=O)[O-])cc2)n1 | . | . | . | . | . | .
COc1cccc(/C=N/N=C(\N)c2nonc2N)c1O | . | 78.3 | . | . | . | .

Screening data from PubChem.
